This is part of a sample that, as a whole, favours compounds with a hit. Of some 83,000 tested, about 20% had one in any assay.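 Results are percent growth after 48 hours of single-concentration exposure. 100 means growth as in untreated cells, lower positive values show inhibition; negative values down to -100 show cell death.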 Values without a mark were called inactive. Active and inactive are the calls of the source.

In PubChem BioAssay (NCI) one finds growth data, which are given here for 40 compounds.

For the assay, the system named is CAKI-1 renal. The assay is described as follows: NCI-60 one-dose screen, 48 h (100 = growth as untreated, 0 = no growth, -100 = all killed). To be noted: 10 µM unless noted. On the procedure:
Growth inhibition of the CAKI-1 human tumor cell line is measured as a screen for anti-cancer activity. Cells are grown in 96 well plates and exposed to the test compound for 48 hours. Compounds are tested at a single concentration, which is 10^-5 M for most compounds. The reported endpoint is percent growth (GI% or GIPRCNT), where numbers from 0 - 100% represent growth inhibition, and numbers from -100% - 0 represent cell death. For example, a value of 40 represents 60% growth inhibition. A value of 0 means no net growth occurred over the course of the experiment. A value of -40 indicates 40% of cells at the beginning of the experiment died by the end of the experiment. A value of -100 means all cells are dead at the end of the experiment.
NCI-60 Human Tumor Cell Lines Screen was performed using the standard one-dose NCI protocol, which is described in more detail at https://dtp.cancer.gov/discovery_development/nci-60/default.htm.
Compounds with GIPRCNT values below 10 were considered active. Activity score was based on GIPRCNT using the following formula: […]
Score is 0 for GIPRCNT values of 100 or above, 50 for GIPRCNT values of 0, and 100 for GIPRCNT values of -100.
With `O=C(CNc1nc(-c2ccc(Cl)cc2)cs1)Nc1ccc(-c2nc3ccccc3s2)cc1`, the growth was 94.2%.

Turning to `COc1cc(Nc2ncc3c(n2)-c2ccc(Cl)cc2C(c2c(F)cccc2OC)=NC3)ccc1C(=O)O`, the growth is 68.2%.

In the case of `CN1CCC(CNc2ccc3ncc(-c4cccc(OC(F)(F)F)c4)n3n2)CC1`, the growth is -62.8% (active).

On to `C[C@@H](Nc1cc(F)cc(F)c1)c1cc(C(=O)N(C)C)cc2c(=O)cc(N3CCOCC3)oc12`, for which the growth was 33.6%.

Take `CC(C)(C)c1nc(-c2cccc(NS(=O)(=O)c3c(F)cccc3F)c2F)c(-c2ccnc(N)n2)s1`: the growth is 56.4%.

In the case of `CCCNC(=O)c1cn2ncnc(Nc3cc(C(=O)NC4CC4)ccc3C)c2c1C`, the growth is 67.6%.

Take `CCCCCCCC12Cc3ccccc3C1=Nc1c(c3ccccc3n1C)C2=O` (stereo not given): the growth is 79.7%.

Consider `NC[C@@](O)(c1ccc(Cl)cc1)c1ccc(-c2cn[nH]c2)cc1`, for which the growth was 11.3%.

As to `COc1cc2nccc(Oc3ccc(NC(=O)Nc4cc(C)on4)c(Cl)c3)c2cc1OC`, the growth is 2.09% (active).

In the case of `COc1cnc2c(c1)C(=O)c1c-2n(CCCn2ccnc2)c(=O)c2cc(Cl)ccc12`, the growth is 11.9%.

Regarding `Cc1ccc(NC(=O)c2ccc(CN3CC[C@H](N(C)C)C3)c(C(F)(F)F)c2)cc1Nc1nccc(-c2cncnc2)n1`, the growth is 6.85% (active).

For the compound `O=C1/C(=C\c2cccc(OCCCCCOc3ccc(Cl)cc3)c2)N=C2SCCCN12`, the growth was 52.7%.

Consider `Clc1nc(Cl)c2ncn(C/C=C\Cn3cnc4c(Cl)nc(Cl)nc43)c2n1`, for which the growth was -97.2% (active).

In the case of `Cc1ccc(-c2cc3c(SCC(=O)Nc4cc(C(F)(F)F)ccc4Cl)nccn3n2)cc1`, the growth is 30.2%.

`CCOC(=O)c1sc(NC(=O)COc2ccc(/C=C3\Cc4ccc(Cl)cc4C3=O)cc2)nc1C`: the growth is 96.1%.

As to `Nc1nc(Nc2ccccc2)c(C=Nc2ccccc2)c(=O)[nH]1`, the growth was 68%.

As to `CC(C)(C)c1ccc(Cn2cc(CSc3nc4ccccc4s3)nn2)cc1`, the growth is 82.9%.

Consider `C[C@H]1Oc2cc(cnc2N)-c2c(nn(C)c2C#N)CN(C)C(=O)c2ccc(F)cc21`, for which the growth is 73%.

For `CO[C@H]1C[C@@H]2CC[C@@H](C)[C@@](O)(O2)C(=O)C(=O)N2CCCC[C@H]2C(=O)O[C@H]([C@H](C)C[C@@H]2CC[C@@H](O)[C@H](OC)C2)CC(=O)[C@H](C)/C=C(\C)[C@@H](O)[C@@H](OC)C(=O)[C@H](C)C[C@H](C)\C=C/C=C/C=C/1C`, the growth was 39.6%.

For `Cc1cnc(Nc2ccc(OCCN3CCCC3)cc2)nc1Nc1cccc(S(=O)(=O)NC(C)(C)C)c1`, the growth is -88.3% (active).

For the compound `CC(C)(C)c1cnc(CSc2cnc(NC(=O)C3CCNCC3)s2)o1`, the growth is 16.5%.

As to `COc1cc2cc(NCc3ccc(F)cc3)nc(C)c2cc1OC`, the growth was 67%.

Regarding `C[C@@H](N)c1ccc(C(=O)Nc2ccnc3[nH]ccc23)cc1`, the growth is 20.6%.

For the compound `O=C1CCC(=O)CC1`, the growth was 96.5%.

`CC1(O)CC(c2nc(-c3ccc4ccc(-c5ccccc5)nc4c3)c3c(N)nccn23)C1` (stereo not given): the growth was 10.1%.

As for `COC(=O)[C@H](Cc1ccccc1)NC(=O)[C@@H](OC)[C@@H]1Cc2cc3cc(OC4CC(OC5CC(O)C(O)C(C)O5)C(O)C(C)O4)c(C)c(O)c3c(O)c2C(=O)[C@H]1OC1CC(OC2CC(OC3CC(C)(O)C(O)C(C)O3)C(O)C(C)O2)C(O)C(C)O1` (stereo not given in full), the growth was 15.3%.

On to `O=C1NC(=O)[C@@H](c2cn3c4c(cccc24)CCC3)[C@@H]1c1c[nH]c2ccccc12`, for which the growth was 27%.

In the case of `Cc1cnc(NC(=O)Nc2cc(Br)c(C)cc2OC[C@@H]2CNCCO2)cn1`, the growth was 1.9% (active).

Take `NS(=O)(=O)c1ccc(CCN2C(=O)/C(=C\c3ccc(Cl)cc3)C=C2c2ccc3ccccc3c2)cc1`: the growth was 82.4%.

`O=C(c1ccc(/C=C/c2n[nH]c3ccccc23)cc1)N1CCNCC1`: the growth is 11.7%.

As to `CC(=O)O[C@]1(C)C[C@H](O)[C@]2(O)C=CO[C@H](O[C@@H]3O[C@H](CO)[C@@H](O)[C@H](O)[C@H]3O)[C@@H]21`, the growth was 102%.

In the case of `CCNC(=O)Nc1nc2ccc(Oc3ccnc(C(=O)NC)c3)cc2s1`, the growth is 92.5%.

In the case of `CO[C@H]1C[C@@H]2CC[C@@H](C)[C@@](O)(O2)C(=O)C(=O)N2CCCC[C@H]2C(=O)O[C@H]([C@H](C)C[C@@H]2CC[C@@H](OC(=O)C(C)(CO)CO)[C@H](OC)C2)CC(=O)[C@H](C)/C=C(\C)[C@@H](O)[C@@H](OC)C(=O)[C@H](C)C[C@H](C)\C=C/C=C/C=C/1C`, the growth is 30.9%.

With `O=C1CC(c2cccc(F)c2)c2c(n[nH]c2-c2ccc(Cl)cc2)N1` (stereo not given), the growth is 77.7%.

On to `CCN(CC)Cc1cc(Nc2cc(C(F)(F)F)c(C#N)c3nc4ccccc4n23)ccc1O`, for which the growth was 6.96% (active).

Consider `CSc1nc2ncnc(SC)c2[nH]1`, for which the growth is 90.9%.

`C=CC(=O)Nc1cc(Nc2nccc(-c3cn(C)c4ccccc34)n2)c(OC)cc1N(C)CCN(C)C`: the growth was -86.4% (active).

`N#Cc1c(-c2ccc(C(F)(F)F)cc2)c(F)c(NCCC2CCC(O)C2)n2c1nc1ccccc12` (stereo not given): the growth was 26.6%.

Turning to `Cn1ccnc1C(=O)/C=C/c1ccc(CC(=O)Nc2ccc(Br)cc2)cc1`, the growth was 34.9%.

In the case of `Cc1ccc(NC(=O)Nc2ccc(Nc3ncnc4sc5c(c34)CCOC5)cc2)cc1Cl`, the growth is 91.7%.
